Experimental data as given in PubChem BioAssay (NCI).
This is part of a sample that, as a whole, favours compounds with a hit. Of some 79,000 tested, about 15% had one in any assay. Activity calls are given as the source filed them. Cut-off read from the data, not from the text of the source: active = growth inhibition above about 70%; inactive = the rest.

What was measured:
[1] = NCI Yeast Anticancer Drug Screen. Data for the rad52 strain (AID 147);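 note: 0% = growth of vehicle-treated control cultures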; conditions: S. cerevisiae rad52 mutant growth inhibition, active compounds read high
In short: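 Growth of repair-deficient yeast cells was compared between compound-treated and vehicle-treated cultures to give percent inhibition.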

[2] = NCI Yeast Anticancer Drug Screen. Data for the wt1 strain (AID 149);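 note: 0% = growth of vehicle-treated wt1 cultures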; conditions: S. cerevisiae wt1 strain (SPY 50644) growth inhibition, active compounds read high
In short: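 Each compound is tested on wt1 yeast and the loss of growth versus vehicle gives the inhibition value.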

[3] = NCI Yeast Anticancer Drug Screen. Data for the rad50EPP+ strain (AID 151);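 note: 0% = growth of vehicle-treated control cultures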; conditions: S. cerevisiae rad50 mutant strain, active compounds read high
In short: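 Measured: growth inhibition of rad50EPP+ yeast. Reference: vehicle-treated controls. Screen uses strains with defined genetic alterations in DNA damage repair or cell cycle control.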

[4] = NCI Yeast Anticancer Drug Screen. Data for the rad50 strain (AID 155);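 note: 0% = growth of vehicle-only cultures of the same strain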; conditions: S. cerevisiae rad50 strain growth inhibition, active compounds read high
In short: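 Vehicle-treated cultures provide the reference for the growth inhibition reported for compound-exposed, repair-deficient yeast.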

[5] = NCI Yeast Anticancer Drug Screen. Data for the mec2-1 strain (AID 157); conditions: S. cerevisiae mec2-1 strain, active compounds read high
In short: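 Compounds were applied to mec2-1 yeast cells. Their growth was then compared with that of vehicle-treated cultures to give growth inhibition.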

[6] = NCI Yeast Anticancer Drug Screen. Data for the rad14 strain (AID 159);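 note: 0% = growth of vehicle-treated control cultures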; conditions: S. cerevisiae rad14 strain growth inhibition, active compounds read high
In short: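 Inhibition of growth is reported for a repair-deficient yeast mutant following compound treatment, calculated relative to cultures that received vehicle.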

[7] = NCI Yeast Anticancer Drug Screen. Data for the sgs1 mgt1 strain (AID 161);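 note: 0% = growth of cultures given vehicle only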; conditions: S. cerevisiae sgs1 mgt1 strain, active compounds read high
In short: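 This yeast growth screen uses a strain with defined DNA-repair lesions; compound-treated growth is compared with vehicle-treated growth.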

[8] = NCI Yeast Anticancer Drug Screen. Data for the CLN2oe strain (AID 163);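 note: 0% = growth of vehicle-only control cultures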; conditions: S. cerevisiae CLN2oe strain, active compounds read high
In short: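 Cells of an engineered yeast line with disturbed cell-cycle regulation are treated with compound. Inhibition of growth is then calculated relative to the vehicle-treated reference.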

[9] = NCI Yeast Anticancer Drug Screen. Data for the cln2 rad14 strain (AID 165);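 note: 0% = growth equal to vehicle treated cultures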; conditions: S. cerevisiae cln2 rad14 strain, active compounds read high
In short: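 Strain: cln2 rad14 yeast, altered in cell cycle control and DNA damage repair. Read-out: growth inhibition vs vehicle.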

[10] = NCI Yeast Anticancer Drug Screen. Data for the bub3 strain (AID 167); conditions: S. cerevisiae bub3 mutant strain, active compounds read high
In short: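 Mutant yeast screening strain plus compound; vehicle-treated cultures serve as the 0% inhibition reference.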

[11] = NCI Yeast Anticancer Drug Screen. Data for the wt2 strain (AID 169); conditions: S. cerevisiae wt2 strain growth inhibition, active compounds read high
In short: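 Growth of compound-treated yeast is measured and expressed as inhibition relative to vehicle-only controls.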

[12] = NCI Yeast Anticancer Drug Screen. Data for the mlh1 strain (AID 171);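 note: 0% = growth of vehicle-treated control cultures of the same strain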; conditions: S. cerevisiae mlh1 strain growth inhibition, active compounds read high
In short: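 Test agents were incubated with yeast bearing a defined DNA damage repair or cell cycle control alteration; values are growth inhibition normalised to vehicle-treated cultures.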

[13] = NCI Yeast Anticancer Drug Screen. Data for the sgs1 strain (AID 173);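 note: 0% = growth of vehicle-only control cultures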; conditions: S. cerevisiae sgs1 mutant, active compounds read high
In short: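 Strain with an altered DNA repair or cell cycle pathway exposed to compound. Growth then measured. Value = inhibition versus vehicle control.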

[14] = NCI Yeast Anticancer Drug Screen. Data for the mlh1 rad18 strain (AID 175); conditions: S. cerevisiae mlh1 rad18 strain growth inhibition, active compounds read high
In short: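 A repair-deficient yeast strain is exposed to test compound, and growth is scored relative to vehicle-treated controls.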

[15] = NCI Yeast Anticancer Drug Screen. Data for the rad18 strain (AID 177); conditions: S. cerevisiae rad18 mutant growth inhibition, active compounds read high
In short: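 DNA-repair-defective yeast; compound treatment; growth inhibition scored against vehicle.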

[16] = NCI Yeast Anticancer Drug Screen. Data for the mgt1 strain (AID 153); conditions: S. cerevisiae mgt1 mutant growth inhibition, active compounds read high
In short: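 Compounds were applied to mgt1 mutant yeast, and growth was then compared against vehicle-treated control cultures to give percent inhibition.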

[17] = at 5.0 µM (retest, dose inferred, filed as 0.5)
[18] = at 50.0 µM (retest, dose inferred, filed as 5.0)

Measured: growth inhibition

O=P(NC1CCCCC1)(OCc1ccccc1)OCc1ccccc1
active: [4]; at 50.0 µM 73.3%
inactive: [1]; at 1.2 µM -1% | [1]; at 3.7 µM 4% | [1]; at 11.0 µM 16% | [1]; at 33.0 µM 26% | [1]; at 100.0 µM 26% | [2]; at 1.2 µM 0% | [2]; at 3.7 µM 3% | [2]; at 11.0 µM 0% | [2]; at 33.0 µM 3% | [2]; at 100.0 µM 7% | [3]; at 1.2 µM 2% | [3]; at 3.7 µM 4% | [3]; at 11.0 µM 10% | [3]; at 33.0 µM 9% | [3]; at 100.0 µM 7% | [4]; at 1.2 µM 3% | [4]; at 3.7 µM 5% | [4]; [17] 8% | [4]; at 11.0 µM 11% | [4]; at 33.0 µM 19% | [4]; [18] 14% | [4]; at 100.0 µM 26% | [5]; at 1.2 µM 1% | [5]; at 3.7 µM 1% | [5]; [17] 5% | [5]; at 11.0 µM 7% | [5]; at 33.0 µM 10% | [5]; [18] 4% | [5]; at 50.0 µM 23.6% | [5]; at 100.0 µM 11% | [6]; at 1.2 µM -1% | [6]; at 3.7 µM -2% | [6]; at 11.0 µM 4% | [6]; at 33.0 µM 6% | [6]; at 100.0 µM 13% | [7]; [17] 7% | [7]; [18] 7% | [7]; at 50.0 µM 42.3% | [8]; at 1.2 µM 7% | [8]; at 3.7 µM 2% | [8]; at 11.0 µM 10% | [8]; at 33.0 µM 12% | [8]; at 100.0 µM 17% | [9]; [17] 15% | [9]; [18] 9% | [9]; at 50.0 µM -12.7% | [10]; at 1.2 µM 0% | [10]; at 3.7 µM 4% | [10]; [17] 3% | [10]; at 11.0 µM 3% | [10]; at 33.0 µM 5% | [10]; [18] 2% | [10]; at 50.0 µM 7.8% | [10]; at 100.0 µM 2% | [11]; at 1.2 µM 1% | [11]; at 3.7 µM 2% | [11]; at 11.0 µM 2% | [11]; at 33.0 µM 4% | [11]; at 100.0 µM 8% | [12]; at 1.2 µM -7% | [12]; at 3.7 µM 0% | [12]; at 11.0 µM 2% | [12]; at 33.0 µM 4% | [12]; at 100.0 µM 7% | [13]; at 1.2 µM 0% | [13]; at 3.7 µM -1% | [13]; at 11.0 µM 0% | [13]; at 33.0 µM 9% | [13]; at 100.0 µM 17% | [14]; [17] 3% | [14]; [18] 3% | [14]; at 50.0 µM 34.8% | [15]; at 1.2 µM -1% | [15]; at 3.7 µM 3% | [15]; at 11.0 µM 13% | [15]; at 33.0 µM 26% | [15]; at 100.0 µM 28%

O=C1Nc2ccc(Br)cc2C1=Nc1ccc2c(c1)OCO2
inactive: [1]; at 1.2 µM 10% | [1]; at 3.7 µM 8% | [1]; at 11.0 µM 3% | [1]; at 33.0 µM 10% | [1]; at 100.0 µM 2% | [2]; at 1.2 µM -12% | [2]; at 3.7 µM -3% | [2]; at 11.0 µM -12% | [2]; at 33.0 µM -12% | [2]; at 100.0 µM 2% | [3]; at 1.2 µM -34% | [3]; at 3.7 µM -37% | [3]; at 11.0 µM -45% | [3]; at 33.0 µM -35% | [3]; at 100.0 µM -48% | [16]; at 1.2 µM -9% | [16]; at 3.7 µM -32% | [16]; at 11.0 µM -15% | [16]; at 33.0 µM -15% | [16]; at 100.0 µM -30% | [5]; at 1.2 µM -59% | [5]; at 3.7 µM -27% | [5]; [17] 41% | [5]; at 11.0 µM -54% | [5]; at 33.0 µM -58% | [5]; [18] 56% | [5]; at 50.0 µM -5.95% | [5]; at 100.0 µM -40% | [6]; at 1.2 µM -38% | [6]; at 3.7 µM -29%
